# Only some compounds are listed: those with a hit (about 13% of all), similar ones and a draw of the others.
# USP28 block = blocks human USP28 ubiquitin-rhodamine cleavage; Q96RU2; purified USP28, Ub-rhodamine cleavage fluorescence, 30 min; inhibition, % at 25 µM; hit rate 3% among 47,000; AID 1645857
# USP17 inh = blocks human USP17 ubiquitin-rhodamine cleavage | A8MUK1 | purified USP17, Ub-rhodamine cleavage fluorescence, 3 h | inhibition, % at 50 µM | hit rate 6.5% among 47,000
# OTUD3 inh = human OTUD3 deubiquitinase inhibition; AID 1645858; inhibition, % at 25 µM; purified OTUD3, Ub-rhodamine fluorescence, 2 h; hit rate 0.7% among 47,000; Q5T2D3
# USP8 inh = blocks human USP8 ubiquitin-rhodamine cleavage; P40818; purified USP8, Ub-rhodamine cleavage fluorescence, 30 min; inhibition, % at 20 µM; hit rate 4.2% among 47,000; AID 1645853
# Target sequence (P40818 whole entry, looked up): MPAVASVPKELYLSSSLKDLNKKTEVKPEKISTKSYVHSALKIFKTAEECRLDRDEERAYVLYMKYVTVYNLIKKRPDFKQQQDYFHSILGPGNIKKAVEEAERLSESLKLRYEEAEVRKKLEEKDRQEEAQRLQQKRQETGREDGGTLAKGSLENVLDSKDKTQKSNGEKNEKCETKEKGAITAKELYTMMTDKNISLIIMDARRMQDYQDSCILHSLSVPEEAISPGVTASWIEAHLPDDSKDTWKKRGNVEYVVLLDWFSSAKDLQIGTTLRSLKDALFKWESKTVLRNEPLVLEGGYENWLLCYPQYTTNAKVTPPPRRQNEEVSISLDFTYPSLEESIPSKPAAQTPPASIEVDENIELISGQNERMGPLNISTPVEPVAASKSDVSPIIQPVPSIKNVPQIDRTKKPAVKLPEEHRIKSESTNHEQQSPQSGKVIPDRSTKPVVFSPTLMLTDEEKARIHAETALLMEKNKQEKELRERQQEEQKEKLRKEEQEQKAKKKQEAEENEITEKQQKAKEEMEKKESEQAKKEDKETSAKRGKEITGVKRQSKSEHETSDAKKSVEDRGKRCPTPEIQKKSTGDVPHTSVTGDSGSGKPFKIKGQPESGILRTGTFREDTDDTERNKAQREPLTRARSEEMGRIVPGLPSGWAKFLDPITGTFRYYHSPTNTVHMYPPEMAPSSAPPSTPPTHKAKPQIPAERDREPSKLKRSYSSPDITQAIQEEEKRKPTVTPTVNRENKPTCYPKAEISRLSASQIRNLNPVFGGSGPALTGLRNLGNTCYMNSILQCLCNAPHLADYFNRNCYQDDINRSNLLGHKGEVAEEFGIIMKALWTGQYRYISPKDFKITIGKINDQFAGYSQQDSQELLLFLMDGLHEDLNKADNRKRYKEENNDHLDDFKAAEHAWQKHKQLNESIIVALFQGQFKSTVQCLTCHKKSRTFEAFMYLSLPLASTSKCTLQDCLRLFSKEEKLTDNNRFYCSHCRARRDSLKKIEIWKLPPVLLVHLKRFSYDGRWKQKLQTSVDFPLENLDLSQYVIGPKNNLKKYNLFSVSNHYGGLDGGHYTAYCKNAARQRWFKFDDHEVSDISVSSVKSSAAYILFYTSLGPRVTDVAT
# USP10 block = blocks human USP10 ubiquitin-rhodamine cleavage. Q14694. purified USP10, Ub-rhodamine fluorescence, 60 min. inhibition, % at 20 µM. hit rate 1.1% among 47,000
# USP30 block = inhibitors of human USP30 deubiquitinase. Q70CQ3. purified USP30, Ub-rhodamine cleavage fluorescence. inhibition, % at 25 µM. hit rate 5.3% among 47,000. AID 1645860
# Starred values were filed as active, the others as inactive; i = inactive; . = not tested or not shown. Cut-off read from the data, not from the text of the source: active = inhibition above about 30%; inactive = the rest.
SMILES,USP28 block,USP17 inh,OTUD3 inh,USP8 inh,USP10 block,USP30 block
Cc1ccc(NC(=O)CCc2c(C)nn(-c3cc(N4CCOCC4)ncn3)c2C)c(C)c1,-1,.,-9,-14,-1,19
O=C(COC(=O)C(Cc1ccccc1)NC(=O)c1ccccc1)NCc1ccc2c(c1)OCO2 (centres undefined),2,47*,-1,-6,5,10
COc1cc(Cl)ccc1-c1nc(-c2ccn3cnnc3c2)no1,-17,-28,-6,14,-3,-78
O=C(Nc1ccccc1)Nc1nccn(-c2ccc3c(c2)CCC3)c1=O,8,30*,0,-6,7,39*
COc1cccc2sc(N3CCN(C(=O)CCc4ccccc4)CC3)nc12,14,6,10,13,1,17
CC(C)c1ccc(S(=O)(=O)N2CCCC(c3nc(-c4cccnc4)no3)C2)cc1 (centres undefined),21,52*,29,3,6,82*
CC1(C)C[C@@H](O)[C@]2(C)CC[C@]3(C)C(=CCC4[C@@]5(C)CCC(=O)[C@](C)(CO)[C@@H]5CC[C@]43C)[C@@H]2C1 (some centres undefined),-3,28,-6,1,4,18
COc1cccc(NC(=O)c2ccc(F)cc2Cl)c1,54*,0,5,1,-2,3
O=C(c1ccc(Cl)cc1)N1CCC2(CC1)NCCc1[nH]cnc12,-26,-15,-11,-3,0,-35
O=C(Nc1ccc(-c2ccno2)cc1)C1CCN(S(=O)(=O)c2cccnc2)CC1,-10,-16,-5,-18,-2,-31
COc1ccc(-c2ocnc2C(=O)Nc2ccc(C)c(F)c2)cc1OC,5,10,4,6,-1,23
CCc1noc(Cn2cnc3c4ccccc4n(CC(=O)NC4CCCCC4)c3c2=O)n1,53*,46*,25,22,18,69*
Cc1cc(Nc2cccc(C(=O)Nc3ccccc3C)c2)n2nc(-c3cccnc3)nc2n1,25,8,-3,-12,2,46*
O=C(Cn1nnc2ccccc21)Nc1nc(-c2ccc3c(c2)CCN3C(=O)c2ccccc2F)cs1,10,54*,23,77*,50*,11
Cc1c(C2c3ccccc3C(=O)N2CC(=O)NCC(N)=O)c2ccccc2n1C (centres undefined),-14,-13,-9,-9,-1,-26
Cc1ccn(-c2ccc(NC(=O)c3ccccc3Sc3ccccc3C#N)cc2)n1,38*,50*,14,12,7,35*
COc1cc2c(cc1OC)-c1c(c(C(=O)NCCCO)nn1-c1ccccc1Cl)C2,-3,4,1,2,0,0
N#Cc1c(Cl)cccc1NCCCN1CCCCC1,-4,-2,-6,-5,-2,-4
O=C(NC(Cc1ccccc1)c1nc2ccccc2[nH]1)c1nc(Cl)ccc1Cl (centres undefined),24,23,-11,-6,-3,-58
CCCc1noc(-c2ccc(-n3ncc(C(=O)N4CCCCC4)c3C)nc2)n1,29,20,20,5,1,38*
COc1ccc(NC(=O)C2CC(=O)Nc3cc(-c4ccccc4)nn32)cc1 (centres undefined),26,56*,11,-2,2,27
O=C(NCCCN1CCN(c2ccc(F)cc2)CC1)c1ccc2c(=O)n(CCc3ccccc3)c(=O)[nH]c2c1,20,31*,29,30*,3,42*
Cc1sc(NC(=O)Cn2nnc3ccccc32)nc1-c1ccc2c(c1)CCN2C(=O)c1ccccc1F,-4,14,3,50*,56*,3
O=C(Cn1cnc2c(cnn2-c2cccc(Cl)c2)c1=O)N1CCOCC1,-14,-17,-4,-27,-7,-31
CC1Oc2ccccc2C=C1/C=C(\NC(=O)c1ccc(Cl)cc1)C(=O)NCc1ccco1 (centres undefined),-55,-70,-88,-16,-7,-302
SMILES,USP28 block,USP17 inh,OTUD3 inh,USP8 inh,USP10 block,USP30 block
Cc1ccccc1NC(=O)Nc1ccccc1OCc1cc(=O)n2ccccc2n1,20,50*,12,13,11,42*
CCN1CCN(C(=O)c2sc(-c3ccc(F)cc3)nc2C)CC1,-4,-2,-1,-12,-2,1
Cc1cc(N)n(-c2nc3ccccc3s2)n1,17,36*,12,-122,0,41*
Cc1ccc(Cl)cc1NC(=O)c1cc(-c2ccccn2)n[nH]1,-8,73*,-8,19,23,-2
Cc1ccc(CNCc2c(C(=O)O)c(C)n(-c3ccccc3)c2C)cc1,-7,18,-9,17,0,-74
CC(C)CCN1C(=O)CC[C@@]2(C(=O)Nc3ccn(C)n3)CCCC[C@@H]12,0,7,3,10,0,13
COC(=O)c1ccc2c(c1)C(=O)c1ccccc1CO2,32*,26,15,7,3,24
Cc1nc(SCC(=O)NC2CCCC2)c2oc3ccccc3c2n1,13,25,14,17,-1,38*
O=c1ccc(-c2nc(-c3cnccn3)no2)cn1Cc1ccccc1F,8,4,15,2,0,33*
Cc1ccc(OCc2nc3ccccc3n2CC(=O)Nc2ccc(C(F)(F)F)cc2)cc1,-2,18,0,18,10,38*
CCOc1ccc(S(=O)(=O)n2ccc(C)n2)c2ccccc12,.,12,6,7,4,.
COc1cccc(-c2noc(NCCc3ccc(SC)cc3)n2)c1,32*,-5,-5,6,8,-5
COc1ccccc1N1CCN(S(=O)(=O)c2cc3c(cc2C)NC(=O)CO3)CC1,-13,-6,-17,0,-3,-19
COc1ccc(Cl)cc1NC(=O)c1cc(-c2ccccn2)n[nH]1,-11,61*,0,84*,47*,-34
COc1ccc(-c2nn3c(c2C)NC(=O)CC3C(=O)Nc2ccc3c(c2)OCO3)cc1 (centres undefined),26,8,5,15,10,38*
O=C(c1cc2cc(Cl)ccc2o1)N1CCC1,.,8,1,-4,-1,.
O=C(c1cccs1)[C@@H]1[C@@H](C(=O)c2ccc3c(c2)OCO3)[C@]2(C(=O)Nc3ccccc32)[C@H]2C=Cc3ccccc3N12,-63,-3,-43,38*,-1,-225
CC(C)=CCCC1(C)OC2=C(C(=O)c3cc(O)cc(O)c3C2=O)[C@H]2C=C(C)CC[C@H]21 (some centres undefined),18,86*,0,16,-5,-16

# Bioassay records (PubChem BioAssay)
